Common to all, as to assay: NCI-60 one-dose screen, 48 h (100 = growth as untreated, 0 = no growth, -100 = all killed)
Holding throughout (conditions): 10 µM unless noted

Test [1] concerns SK-MEL-2 melanoma.
Test [2] relates to EKVX NSCLC.
Test [3] deals with SN12C renal.
For test [4], the system named is UO-31 renal.
Test [5] deals with TK-10 renal.
In test [6] the test system is ACHN renal.
Test [7] relates to CAKI-1 renal.
Test [8] relates to A498 renal.
In test [9] the test system is CCRF-CEM leukemia.
Test [10] relates to OVCAR-8 ovarian.
Test [11] deals with OVCAR-5 ovarian.
Test [12] has as its system OVCAR-4 ovarian.
The subject of test [13] is SK-OV-3 ovarian.
Test [14] has as its system IGROV1 ovarian.
The subject of test [15] is OVCAR-3 ovarian.
Test [16] deals with HS 578T breast.
Test [17] concerns NCI/ADR-RES ovarian.
Test [18] concerns MOLT-4 leukemia.
The test system of test [19] is SR leukemia.
In test [20] the test system is RPMI-8226 leukemia.

For 17 compounds, growth results are on record in PubChem BioAssay (NCI).

Structures are written as SMILES. Compounds without any hit were thinned out: in the full panel of roughly 83,000, 20% have a hit.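 Cells were grown in 96-well plates and exposed to the test compound at a single concentration for 48 hours; results are reported as percent growth, with values below 10 considered active.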 Unmarked numbers belong to inactive results. Calls of active or inactive are those of the source.

Consider `COc1cc(NC(=O)CSc2nc3ccc(Cl)cc3c(=O)n2Cc2ccccc2)cc(OC)c1OC`, for which the growth in [1] was 77.6%; in [2], 83.2%; in test [3], 88.5%; in test [4], 62.4%; in test [5], 72.9%; in test [6] it was 57.6%. Moreover, the growth in test [7] is 76.9%; in test [8], 11.7%; in test [9], 93.8%; in test [10], 68.7%; in test [11], 85.4%; in test [12], 81.1%. For the same compound, the growth in test [13] was 72%; in test [14] it was 84.9%; in test [15] it was 77.7%; in [16] it was 47.4%; in [17], 67.7%.
For `CS(=O)(=O)c1ccc(C(=O)Nc2ccc(Cl)c(-c3ccccn3)c2)c(Cl)c1`, the growth was -6.37% (active) in test [1]; 23.5% in test [2]; 28.2% in test [3]; 24.6% in [4]; 11.9% in [5]; 27.9% in test [6]. Moreover, the growth in [7] is -17.6% (active); in [8], 6.2% (active); in [18], 11.5%; in test [19], 9.7% (active); in test [10] it was 23.3%; in test [11], 33.6%. Moreover, the growth in [12] is 26.8%; in test [13], 19.2%; in test [14], 25.2%; in test [15] it was -11.1% (active); in [16] it was 51.1%; in test [17], 11.1%.
With `COC(=O)CSc1ccc(Cl)cc1`, the growth in test [1] is 104%; in test [2] it was 101%; in test [3] it was 121%; in [4], 93.3%; in test [5] it was 104%; in test [6], 104%. Moreover, the growth in [7] is 95.1%; in [8] it was 79.9%; in [18], 88.8%; in test [19], 78%; in test [10], 106%; in test [11], 107%. The growth in test [13] was 102%; in [14], 93.9%; in test [15], 122%; in test [16], 108%; in [17], 115%.
Consider `FC(F)(F)c1nn[nH]n1`, for which the growth was 112% in test [1]; 99.3% in test [2]; 105% in [3]; 99.1% in [4]; 111% in test [5]; 109% in test [6]. In addition, the growth in [7] is 97%; in test [8], 102%; in test [18], 101%; in [19], 104%; in test [20], 89.5%; in test [10], 105%. Further, the growth is 108% in [11]; 111% in test [12]; 107% in test [13]; 118% in test [14]; 104% in [15]; 111% in test [16].
Regarding `CCOC(=O)Nc1ccc2nc(N3CCCCCC3)sc2c1`, the growth in test [1] was 36.8%; in test [2], 59.9%; in test [3], 44.2%; in test [4] it was 39.2%; in [5] it was 51.1%; in test [6] it was 61.9%. The growth in test [7] is 27.2%; in test [8], 54.7%; in test [9], 16.7%; in [20], 19.5%; in test [10], 32.7%; in [11], 65.7%. The growth in [12] was 57.5%; in test [13], 5.7% (active); in [14] it was 49.8%; in test [15] it was -20.5% (active); in test [16] it was 43.7%; in test [17] it was 0.974% (active).
On to `C=CCN1C(=O)/C(=c2\sc3n(c2=O)C2C(NN=3)N(CC)C(=O)N2CC)c2ccccc21` (centres undefined), for which the growth is 46.5% in [1]; 37.3% in test [2]; 35.8% in test [3]; 48.3% in test [4]; 60.6% in [5]; 37.6% in test [6]. Moreover, the growth was 43.2% in [7]; 10.7% in test [8]; 12.8% in [9]; 23.8% in [19]; 19% in [10]; 44.9% in test [11]. In addition, the growth in test [12] was 65.6%; in [13] it was 34.2%; in [14] it was 35.4%; in [15], -11.4% (active); in test [16] it was 59.4%; in [17], -1.04% (active).
In the case of `O=C(CCCN1CCC(O)(c2ccc(Br)cc2)CC1)c1ccc(F)cc1`, the growth in test [1] is 100%; in [2], 91%; in test [3], 72.8%; in test [4] it was 45.6%; in test [5], 96.6%; in test [6] it was 72.5%. For the same compound, the growth in [7] is 82.1%; in [8], 82.2%; in [9], 63.8%; in [20], 73.4%; in [10], 79.3%; in test [11], 80%. The growth was 64.7% in test [12]; 86% in test [13]; 74% in test [14]; 90% in [15]; 74% in test [17].
With `CCCCOc1nc2ccc(C)cc2cc1/C=C/C(=O)/C=C(O)/C=C/c1cc2cc(C)ccc2nc1OCCCC`, the growth in test [1] was 103%; in [2] it was 102%; in test [3], 111%; in [4], 97.7%; in [5], 102%; in test [6], 102%. For the same compound, the growth in test [7] was 98.1%; in test [8], 116%; in [9], 97.6%; in [19], 95.9%; in test [10], 100%; in [11], 102%. For the same compound, the growth in [12] is 116%; in test [13] it was 89.9%; in test [14], 109%; in test [15], 113%; in test [16], 100%; in test [17] it was 96.8%.
For `C(=Nc1ccc(-c2ccc(N=Cc3ccccc3)cc2)cc1)c1ccccc1`, the growth is 109% in test [1]; 105% in test [2]; 93.3% in test [3]; 66.6% in test [4]; 110% in test [5]; 101% in [6]. Moreover, the growth is 94.3% in test [7]; 97.9% in test [8]; 88.3% in [9]; 86.3% in [19]; 103% in test [20]; 109% in test [10]. Besides, the growth was 116% in [11]; 103% in test [13]; 111% in test [15]; 82.1% in [16]; 101% in test [17].
In the case of `CC(=O)CC(c1ccc([N+](=O)[O-])cc1)c1c(O)c2ccccc2oc1=O` (centres undefined), the growth in [1] was 97%; in test [2], 108%; in [3], 92.2%; in test [4], 76.7%; in [5] it was 105%; in test [6] it was 98.1%. Besides, the growth in test [7] was 94.1%; in test [8], 70.3%; in test [18], 100%; in test [19], 92.9%; in [20], 108%; in [10], 105%. Further, the growth in test [11] is 100%; in [12] it was 110%; in [13], 108%; in [15], 109%; in test [16], 97.9%; in test [17], 105%.
For the compound `O=P(O)(O)C(O)(Cc1cccnc1)P(=O)(O)O`, the growth was 111% in [1]; 103% in test [2]; 94% in [3]; 84.6% in test [4]; 144% in [5]; 100% in [6]. Moreover, the growth in test [7] is 94.2%; in [8], 119%; in [9], 79.1%; in test [20], 98.2%; in [10], 94.6%; in [11], 118%. Also, the growth is 86.9% in [12]; 111% in test [13]; 95.8% in [14]; 100% in test [15]; 102% in test [17].
Consider `CCOC(=O)c1cc(C(=O)OCC)c(C)nc1C`, for which the growth in [1] was 124%; in test [2] it was 102%; in test [3], 105%; in test [4], 96.5%; in test [5] it was 113%; in [6] it was 112%. Further, the growth in test [7] was 103%; in test [8] it was 110%; in test [18], 90.8%; in test [19], 87.9%; in test [10], 104%; in test [11], 99.8%. Further, the growth in test [13] was 114%; in test [14] it was 111%; in test [15], 114%; in test [16] it was 126%; in [17], 110%.
Take `Clc1cc2nc(-c3ccccc3)c(-c3ccccc3)nc2cc1Cl`: the growth in test [1] was 87.9%; in [2], 82.6%; in test [3], 90.4%; in [4], 55.7%; in test [5], 123%; in test [6], 93.7%. Also, the growth in test [7] is 89.4%; in test [8] it was 82%; in [9] it was 88.2%; in test [10] it was 112%; in [11], 98.6%; in test [12] it was 86.9%. For the same compound, the growth was 89.3% in test [13]; 65.6% in test [14]; 92.1% in [15]; 93.7% in test [16]; 98.5% in test [17].
As for `C=C(c1ccc(C(=O)NCCCn2ccnc2)cc1)c1cc2c(cc1C)C(C)(C)CCC2(C)C`, the growth in [1] was 55.9%; in [2], 27.1%; in [3], 19.5%; in test [4], -20.4% (active); in test [5], 84.9%; in test [6], -16.6% (active). The growth in test [7] is -35.6% (active); in test [8] it was 116%; in test [9], 13.5%; in test [19] it was -27.2% (active); in test [20] it was 22.7%; in test [10] it was 40%. Also, the growth in test [12] is 37%; in test [13], 4.17% (active); in test [14], 7.28% (active); in test [15] it was 25.7%; in test [16] it was 59.7%; in test [17] it was 5.05% (active).
`OC(CCCCCCCCC(O)CN1CCc2ccccc2C1)CN1CCc2ccccc2C1` (centres undefined): the growth in test [1] is 111%; in test [2], 89.5%; in [3], 105%; in test [4] it was 86.1%; in test [5], 103%; in test [6], 110%. The growth in test [7] is 92.6%; in test [8] it was 107%; in [18] it was 110%; in test [19] it was 104%; in [10], 104%; in test [11] it was 102%. The growth is 96.2% in test [12]; 105% in test [13]; 95.1% in [14]; 107% in [15]; 108% in test [16]; 98.1% in test [17].
Regarding `S=C(Nc1ccc(Cl)cc1)Nc1ccc(Cl)cc1` (tested in a mixture with another compound), the growth is -32.7% (active) in test [1]; -4.98% (active) in test [2]; 11.1% in test [3]; -5.47% (active) in test [4]; 1.45% (active) in test [5]; 3.54% (active) in test [6]. The growth in test [7] was -20.3% (active); in test [8], -8.63% (active); in test [18] it was 15.3%; in test [19] it was 5.29% (active); in test [20], 9.87% (active); in [10], 1.13% (active). Also, the growth was 12.5% in test [11]; 10.5% in test [12]; -0.571% (active) in [13]; 16.2% in [14]; 5.45% (active) in test [15]; 17.4% in test [16].
Take `Cn1c(=O)c2c(nc(N/N=C/c3ccccc3Cl)n2C)n(C)c1=O`: the growth is 81.6% in test [1]; 106% in test [2]; 99% in test [3]; 81.5% in test [4]; 101% in test [5]; 103% in test [6]. Moreover, the growth is 97.8% in [7]; 170% in [8]; 94.5% in [9]; 111% in test [20]; 98.6% in test [10]; 95.7% in test [11]. For the same compound, the growth was 115% in test [12]; 110% in test [13]; 102% in test [14]; 119% in test [15]; 137% in test [16]; 97.3% in [17].
